Experimental data reported in PubChem BioAssay (NCI).
The panel holds about 83,000 compounds, 20% with a hit somewhere; the sample as a whole holds those more often.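 Negative percent growth values reflect cell death: -40 means 40% of the cells present at the start died, and -100 means all died.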 A number with no mark means an inactive call. Activity calls are given as the source filed them. Rule for the calls: active = growth percent below 10; inactive = the rest.

Tests used:
Assay in all cases: NCI-60 one-dose screen, 48 h (100 = growth as untreated, 0 = no growth, -100 = all killed)
Conditions in all cases: 10 µM unless noted
SR leukemia = test system: SR leukemia
RPMI-8226 leukemia = test system: RPMI-8226 leukemia
OVCAR-8 ovarian = test system: OVCAR-8 ovarian
OVCAR-5 ovarian = test system: OVCAR-5 ovarian
OVCAR-4 ovarian = test system: OVCAR-4 ovarian
SK-OV-3 ovarian = test system: SK-OV-3 ovarian
IGROV1 ovarian = test system: IGROV1 ovarian
OVCAR-3 ovarian = test system: OVCAR-3 ovarian
HS 578T breast = test system: HS 578T breast
NCI/ADR-RES ovarian = test system: NCI/ADR-RES ovarian
T-47D breast = test system: T-47D breast
BT-549 breast = test system: BT-549 breast
MDA-MB-435 melanoma = test system: MDA-MB-435 melanoma
SW-620 colon = test system: SW-620 colon
MCF7 breast = test system: MCF7 breast
HCT-116 colon = test system: HCT-116 colon
HCC-2998 colon = test system: HCC-2998 colon
KM12 colon = test system: KM12 colon
MDA-MB-468 breast = test system: MDA-MB-468 breast

Row | Compound | growth (SR leukemia) | growth (RPMI-8226 leukemia) | growth (OVCAR-8 ovarian) | growth (OVCAR-5 ovarian) | growth (OVCAR-4 ovarian) | growth (SK-OV-3 ovarian) | growth (IGROV1 ovarian) | growth (OVCAR-3 ovarian) | growth (HS 578T breast) | growth (NCI/ADR-RES ovarian) | growth (T-47D breast) | growth (BT-549 breast) | growth (MDA-MB-435 melanoma) | growth (SW-620 colon) | growth (MCF7 breast) | growth (HCT-116 colon) | growth (HCC-2998 colon) | growth (KM12 colon) | growth (MDA-MB-468 breast)
1 | Cc1ccc(S(=O)(=O)c2nc(S(=O)(=O)c3ccc(C)cc3)c(N3CCN(C)CC3)s2)cc1 | 16.1% | 52.2% | 48% | 94.1% | 62.5% | 124% | 77.1% | 46.1% | 81.1% | 44.4% | 38% | 43.4% | 8.29% (active) | 36.1% | 43.1% | 46.9% | 107% | 76.4% | -15% (active)
2 | COc1ccc(/C=N/NC(=O)Cn2nc(Cc3ccc(OC)cc3)c3onc(C)c3c2=O)cc1 | 53.4% | 53.7% | 45% | 52.2% | -9.28% (active) | 25.9% | 77.6% | 50.8% | 36.3% | 40.6% | 40.7% | 36.9% | 62% | 56.6% | 45% | 32.3% | 6.89% (active) | 53% | 67.4%
3 | COc1ccc(C2CC(c3ccc(S(=O)(=O)NCCNc4nc(Nc5ccc(F)cc5)nc(N(C)C)n4)cc3)=Nc3c(N)nc(N)nc3N2)cc1 (stereo not given) | 8.79% (active) | 24% | 79.5% | 98.8% | 83.7% | 108% | 95.7% | 95.4% | 70.6% | 99.9% | 66.2% | 57.1% | 83.3% | 96% | 47.6% | 51.2% | 90.6% | 82.5% | 8.63% (active)
4 | OCNc1ccc(-n2cnc3cc(-c4ccc(O)cc4)ccc32)cc1C(F)(F)F | 25.3% | 24.1% | 16% | 34.4% | 55% | 54.7% | 44% | 15.9% | 11.2% | 17.2% | 23.8% | 24% | 7.66% (active) | 27.1% | 10.1% | 22.6% | 43.4% | 4.46% (active) | 27.7%
5 | CN(C)CCn1c2ccccc2c2nc3ccc([N+](=O)[O-])cc3nc21 | 13% | 20.3% | -15.6% (active) | -0.168% (active) | 16.6% | 8.18% (active) | 4.78% (active) | 7.62% (active) | 10.1% | 8.38% (active) | 14.3% | 12.5% | 22.3% | 12.2% | 12.4% | 0.47% (active) | 2.82% (active) | 1.62% (active) | -25.5% (active)
6 | COc1cc2oc(-c3cccc(C(=O)Nc4ccc(Cl)cc4)c3)cc(=O)c2c(OCCNC(=O)[C@@H](N)CCC(=O)O)c1OC | 42.7% | 25.5% | 73.7% | 76.9% | 91.9% | 88.8% | 62.9% | 113% | 88.9% | 97.4% | 73.7% | 84.5% | 88.6% | 106% | 61% | 58.7% | 115% | 93.2% | 74.5%
7 | C#CCOc1cc(N(CC)CC)ccc1C(C(=O)NC(C)(C)C)N(C(=O)C1CCc2cc(F)ccc2O1)c1cc(C)cc(C)c1 (stereo not given) | 20.4% | 17.6% | 34.1% | 49.7% | 36.8% | 46.7% | 61.9% | 30.5% | 53.7% | 41.9% | 18.8% | 43.1% | 47.1% | 36.4% | 14.9% | 11.4% | 54.6% | 25.9% | 24.3%
8 | C/C(=N\N=C1/C(=O)Nc2ccc(Cl)cc21)c1ccc2c(c1)Nc1ccccc1S2 | 11.4% | 10.8% | -15.6% (active) | 15.8% | 15.7% | 50.4% | -8.9% (active) | -66.9% (active) | 9.82% (active) | -28.3% (active) | 11.9% | -32.1% (active) | -35.2% (active) | -27.8% (active) | -9.38% (active) | -43% (active) | -48.2% (active) | -79.3% (active) | 2.73% (active)
9 | COc1ccc(-c2nc(SC(C)C)nc(NCCc3c[nH]c4ccccc34)c2C#N)cc1 | 2.63% (active) | 16.3% | 66.5% | 65.4% | 57.1% | 72% | 94.3% | 63.8% | 36.3% | 32.5% | 6.31% (active) | 63% | 53.4% | 32.9% | 7.2% (active) | 7.04% (active) | 32.5% | 25.5% | 30.1%
10 | Cn1cc(-c2nc(N)nnc2-c2c[nH]c3ccc(Br)cc23)c2cccnc21 | 29.1% | 45% | 47.9% | 80.3% | 71.1% | 61.8% | 46.2% | 29.2% | 33.9% | 78.7% | 62.5% | 33.9% | 12% | 39.9% | 21.4% | 21.2% | 77% | 33.9% | 44.6%
11 | COc1cc2oc(-c3cccc(C(=O)Nc4ccc(Cl)cc4)c3)cc(=O)c2c(OCC(=O)N[C@@H](Cc2ccccc2)C(=O)O)c1OC | 104% | 101% | 106% | 101% | 104% | 138% | 98% | 117% | 108% | 104% | 109% | 125% | 101% | 99.2% | 93.2% | 109% | 121% | 105% | 112%
12 | COc1ccc(NC(=O)[C@H](C)N)cc1C(=O)Nc1cccc(C2CC(=O)c3c(cc(OC)c(OC)c3OC)O2)c1 (stereo not given in full) | 63.8% | 55.3% | 68.8% | 104% | 81.7% | 146% | 98.7% | 91.9% | 95.8% | 86.1% | 53.7% | 67.3% | 93.2% | 99.4% | 72.1% | 93.9% | 109% | 87% | 76.1%
13 | CC(C)Sc1nc(NCCc2c[nH]c3ccccc23)c(C#N)c(-c2ccc(F)cc2)n1 | -19.8% (active) | 14.1% | 57.3% | 81.9% | 59.1% | 76.9% | 90.4% | 58.1% | 43% | 29.5% | 20.8% | 65% | 58.7% | 6.5% (active) | 4.29% (active) | 3.83% (active) | 21.5% | 15.7% | 2.22% (active)
14 | COc1ccc(C(=O)/C=C/c2ccc(OC)c(OCc3ccccc3)c2)cc1OC | 14.4% | 7.98% (active) | -7.56% (active) | 31.4% | 30.1% | 24.7% | 22.2% | 16.3% | 18.7% | -4.74% (active) | 15.7% | -15.5% (active) | 22.7% | 9.63% (active) | 7.12% (active) | 10.7% | 12.6% | 8.98% (active) | 1.46% (active)
15 | C#CCOc1cc(N(CC)CC)ccc1C(C(=O)NC(C)(C)C)N(C(=O)C1CCc2cc(F)ccc2O1)c1ccccc1Br (stereo not given) | 47.6% | 37.9% | 63.2% | 69% | 60.4% | 72.1% | 90.9% | 81.6% | 84.7% | 63.3% | 55.6% | 63.7% | 50.6% | 59.2% | 28.7% | 27.5% | 93.5% | 40.4% | 38.2%
